# Laboratory results as given in PubChem BioAssay AID683 (University of Pittsburgh Molecular Library Screening Center, 2007).
# The other results are listed elsewhere or left out. Values without a mark were called inactive. Cut-off read from the data, not from the text of the source: active = EC50 below about 50 µM; inactive = the rest.
# Assay: redox cycling H2O2 generation, 1 mM DTT, dose response, artefact control, biochemical, 1.0 mM DTT, Cdc25B catalytic domain (AID 683)
# Settings: cell-free redox cycling H2O2 generation
row,SMILES,EC50 [µM]
1,c1ccc(CSc2nnc(-c3ccco3)c(-c3ccco3)n2)cc1,> 50
2,COc1cccc2c(C)c(C(=O)O)[nH]c12,> 50
